# Test results reported in article PMC7862700, “An all-to-all approach to the identification of sequence-specific readers for epigenetic DNA modifications on cytosine”.
# Experiments:
# Test in all cases: DAPPL (digital affinity profiling via proximity ligation, sequencing); 10 mM Tris-HCl pH 7.5, 50 mM NaCl, 1 mM DTT, 4% glycerol, room temperature, 30 min; GST-TFs on glutathione beads, 16-mer random dsDNA library, 0.1% formaldehyde crosslink after washing; high values mean tight binding
# FEV = target: T1, FEV (Homo sapiens, UniProt Q99581 1-238); conditions: protein: recombinant; tags: N-terminal GST; dsDNA, one strand shown
# T1 sequence: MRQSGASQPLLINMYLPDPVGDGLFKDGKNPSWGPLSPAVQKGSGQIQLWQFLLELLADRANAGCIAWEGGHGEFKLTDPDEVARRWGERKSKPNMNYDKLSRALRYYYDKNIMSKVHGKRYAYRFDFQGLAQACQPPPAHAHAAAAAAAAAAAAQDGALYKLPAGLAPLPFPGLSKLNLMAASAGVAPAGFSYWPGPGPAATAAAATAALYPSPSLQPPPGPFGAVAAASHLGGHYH
# Procedure, shortened: (§1)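 After expression in yeast as GST fusions, human transcription factors were bound to glutathione beads, DNA-barcoded and mixed with a tag-only sample. The pools were incubated with 200 nmole of a 16-mer random double-stranded DNA library in Tris/NaCl/DTT/glycerol buffer (30 min, room temperature), washed and crosslinked with 0.1% formaldehyde. Proximity ligation with BsaI/T4 ligase ran for 1 h at 37 °C, before PCR amplification and sequencing on an Illumina NextSeq500. Binding signal is a hexamer's read frequency for a factor divided by its frequency for the tag-only sample.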
# ETV5 = ETV5 (Homo sapiens, UniProt P41161 1-510); conditions: protein: recombinant; tags: N-terminal GST; dsDNA, one strand shown
# Procedure, shortened: as §1
# HSF1 = HSF1 (Homo sapiens, UniProt Q00613 1-529); conditions: protein: recombinant; tags: N-terminal GST; chain copies: 3; dsDNA, one strand shown
# Procedure, shortened: as §1
# SPIC = target: T2, SPIC (Homo sapiens, UniProt Q8N5J4 1-248); conditions: protein: recombinant; tags: N-terminal GST; dsDNA, one strand shown
# T2 sequence: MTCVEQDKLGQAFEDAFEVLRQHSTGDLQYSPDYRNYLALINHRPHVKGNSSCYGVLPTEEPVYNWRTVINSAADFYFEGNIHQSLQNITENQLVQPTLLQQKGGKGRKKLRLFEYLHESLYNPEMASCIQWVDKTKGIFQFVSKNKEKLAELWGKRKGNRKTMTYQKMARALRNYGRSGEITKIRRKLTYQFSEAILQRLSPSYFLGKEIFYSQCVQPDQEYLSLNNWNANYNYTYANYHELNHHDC
# Procedure, shortened: as §1
# ELF4 = ELF4 (Homo sapiens, UniProt Q99607 1-663); conditions: protein: recombinant; tags: N-terminal GST; dsDNA, one strand shown
# Procedure, shortened: as §1
# ELK4 = target: T3, ELK4 (Homo sapiens, UniProt P28324-2 1-405); conditions: protein: recombinant; tags: N-terminal GST; dsDNA, one strand shown
# T3 sequence: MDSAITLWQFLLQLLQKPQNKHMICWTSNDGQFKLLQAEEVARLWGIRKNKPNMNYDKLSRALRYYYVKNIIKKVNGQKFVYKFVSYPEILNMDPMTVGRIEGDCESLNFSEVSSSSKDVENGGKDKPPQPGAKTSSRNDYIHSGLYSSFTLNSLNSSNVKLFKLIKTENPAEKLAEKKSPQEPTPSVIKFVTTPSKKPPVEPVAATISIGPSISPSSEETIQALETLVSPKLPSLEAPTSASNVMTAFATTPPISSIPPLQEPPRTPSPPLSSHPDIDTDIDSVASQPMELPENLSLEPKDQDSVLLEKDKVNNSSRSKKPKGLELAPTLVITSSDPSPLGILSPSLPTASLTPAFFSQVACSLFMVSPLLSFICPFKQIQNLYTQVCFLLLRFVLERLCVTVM
# Procedure, shortened: as §1
# ETV2 = target: T4, ETV2 (Homo sapiens, UniProt O00321 1-342); conditions: protein: recombinant; tags: N-terminal GST; dsDNA, one strand shown
# T4 sequence: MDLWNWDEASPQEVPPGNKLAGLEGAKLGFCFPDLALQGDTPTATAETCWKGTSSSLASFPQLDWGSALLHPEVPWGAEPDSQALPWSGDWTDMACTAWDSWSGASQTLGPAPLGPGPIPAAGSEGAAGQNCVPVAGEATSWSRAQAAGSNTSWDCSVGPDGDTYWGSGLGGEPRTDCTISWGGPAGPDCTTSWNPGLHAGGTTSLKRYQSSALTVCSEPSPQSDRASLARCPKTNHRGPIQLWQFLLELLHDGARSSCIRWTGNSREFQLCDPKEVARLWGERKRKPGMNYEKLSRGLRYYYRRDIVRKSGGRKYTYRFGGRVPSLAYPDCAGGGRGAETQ
# Procedure, shortened: as §1
# ELF3 = target: T5, ELF3 (Homo sapiens, UniProt P78545 1-371); conditions: protein: recombinant; tags: N-terminal GST; dsDNA, one strand shown
# T5 sequence: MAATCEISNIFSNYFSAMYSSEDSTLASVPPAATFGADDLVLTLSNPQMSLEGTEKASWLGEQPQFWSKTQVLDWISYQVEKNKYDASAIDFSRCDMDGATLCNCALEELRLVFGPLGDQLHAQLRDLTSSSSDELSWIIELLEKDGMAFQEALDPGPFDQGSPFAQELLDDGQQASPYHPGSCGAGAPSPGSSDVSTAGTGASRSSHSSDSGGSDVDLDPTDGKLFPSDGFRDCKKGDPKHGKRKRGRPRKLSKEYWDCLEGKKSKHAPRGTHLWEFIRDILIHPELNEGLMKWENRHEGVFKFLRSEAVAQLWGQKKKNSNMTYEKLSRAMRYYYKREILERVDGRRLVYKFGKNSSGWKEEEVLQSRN
# Procedure, shortened: as §1
# CRX = CRX (Homo sapiens, UniProt O43186 1-299); conditions: protein: recombinant; tags: N-terminal GST; dsDNA, one strand shown
# Procedure, shortened: as §1
# ETV1 = ETV1 (Homo sapiens, UniProt P50549 1-477); conditions: protein: recombinant; tags: N-terminal GST; dsDNA, one strand shown
# Procedure, shortened: as §1
# ERF = target: T6, ERF (Homo sapiens, UniProt P50548 1-548); conditions: protein: recombinant; tags: N-terminal GST; dsDNA, one strand shown
# T6 sequence: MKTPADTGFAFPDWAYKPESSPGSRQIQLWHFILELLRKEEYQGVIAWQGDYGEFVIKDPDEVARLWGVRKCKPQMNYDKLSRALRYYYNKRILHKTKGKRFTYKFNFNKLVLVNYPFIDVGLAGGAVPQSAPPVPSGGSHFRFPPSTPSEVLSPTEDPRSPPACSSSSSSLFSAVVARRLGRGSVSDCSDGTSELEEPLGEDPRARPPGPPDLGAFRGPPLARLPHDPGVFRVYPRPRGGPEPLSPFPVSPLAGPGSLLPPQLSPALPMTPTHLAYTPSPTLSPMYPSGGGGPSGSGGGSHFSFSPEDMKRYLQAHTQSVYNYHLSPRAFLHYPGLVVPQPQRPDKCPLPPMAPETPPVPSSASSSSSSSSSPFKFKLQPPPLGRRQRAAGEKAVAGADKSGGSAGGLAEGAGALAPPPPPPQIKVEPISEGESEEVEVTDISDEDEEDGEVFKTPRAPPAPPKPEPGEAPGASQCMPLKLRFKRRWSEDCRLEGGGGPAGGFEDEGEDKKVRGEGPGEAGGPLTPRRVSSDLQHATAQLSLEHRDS
# Procedure, shortened: as §1
# ETV3L = target: T7, ETV3L (Homo sapiens, UniProt Q6ZN32 1-361); conditions: protein: recombinant; tags: N-terminal GST; dsDNA, one strand shown
# T7 sequence: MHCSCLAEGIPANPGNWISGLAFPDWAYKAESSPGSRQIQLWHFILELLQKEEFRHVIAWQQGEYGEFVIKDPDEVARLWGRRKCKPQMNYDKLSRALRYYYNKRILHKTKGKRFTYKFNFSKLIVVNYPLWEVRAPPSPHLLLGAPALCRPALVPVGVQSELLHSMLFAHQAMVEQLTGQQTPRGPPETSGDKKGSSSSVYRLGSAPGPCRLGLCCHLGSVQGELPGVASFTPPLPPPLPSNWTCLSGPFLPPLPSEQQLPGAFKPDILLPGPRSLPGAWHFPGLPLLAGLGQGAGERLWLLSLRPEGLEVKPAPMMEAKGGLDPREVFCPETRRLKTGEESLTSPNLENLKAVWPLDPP
# Procedure, shortened: as §1
# ETS2 = target: T8, ETS2 (Homo sapiens, UniProt P15036 1-469); conditions: protein: recombinant; tags: N-terminal GST; dsDNA, one strand shown
# T8 sequence: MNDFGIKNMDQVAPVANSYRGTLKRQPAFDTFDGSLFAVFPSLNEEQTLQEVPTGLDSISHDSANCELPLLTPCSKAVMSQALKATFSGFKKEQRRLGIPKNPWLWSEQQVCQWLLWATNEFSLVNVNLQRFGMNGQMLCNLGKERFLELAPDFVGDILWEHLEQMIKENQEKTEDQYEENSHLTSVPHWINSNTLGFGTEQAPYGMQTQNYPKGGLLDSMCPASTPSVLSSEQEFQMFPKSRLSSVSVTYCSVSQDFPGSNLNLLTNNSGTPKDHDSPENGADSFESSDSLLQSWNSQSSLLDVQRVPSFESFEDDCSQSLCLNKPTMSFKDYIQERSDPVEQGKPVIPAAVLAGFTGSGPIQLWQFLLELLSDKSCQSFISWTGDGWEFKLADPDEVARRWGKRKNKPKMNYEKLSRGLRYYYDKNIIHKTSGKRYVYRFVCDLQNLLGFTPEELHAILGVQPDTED
# Procedure, shortened: as §1
# SPDEF = target: T9, SPDEF (Homo sapiens, UniProt O95238 1-335); conditions: protein: recombinant; tags: N-terminal GST; dsDNA, one strand shown
# T9 sequence: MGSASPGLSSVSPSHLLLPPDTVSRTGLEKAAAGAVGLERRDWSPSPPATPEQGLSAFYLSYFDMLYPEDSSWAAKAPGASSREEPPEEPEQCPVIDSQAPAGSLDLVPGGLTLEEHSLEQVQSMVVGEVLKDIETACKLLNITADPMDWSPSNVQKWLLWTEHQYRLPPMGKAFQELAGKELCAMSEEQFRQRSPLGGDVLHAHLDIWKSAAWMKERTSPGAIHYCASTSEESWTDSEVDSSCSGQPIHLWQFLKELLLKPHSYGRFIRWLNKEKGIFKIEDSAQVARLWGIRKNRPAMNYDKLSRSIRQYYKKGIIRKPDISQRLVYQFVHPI
# Procedure, shortened: as §1
# ETV7 = target: T10, ETV7 (Homo sapiens, UniProt Q9Y603 1-341); conditions: protein: recombinant; tags: N-terminal GST; dsDNA, one strand shown
# T10 sequence: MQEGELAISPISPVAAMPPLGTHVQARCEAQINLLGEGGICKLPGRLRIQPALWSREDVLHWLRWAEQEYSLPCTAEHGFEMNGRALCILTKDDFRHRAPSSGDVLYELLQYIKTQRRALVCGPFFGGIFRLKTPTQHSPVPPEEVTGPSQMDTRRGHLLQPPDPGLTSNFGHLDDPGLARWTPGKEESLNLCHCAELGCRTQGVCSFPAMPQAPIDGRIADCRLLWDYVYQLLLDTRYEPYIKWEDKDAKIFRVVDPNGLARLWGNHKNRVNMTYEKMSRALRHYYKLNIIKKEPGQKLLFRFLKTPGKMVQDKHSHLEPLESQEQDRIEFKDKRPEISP
# Procedure, shortened: as §1
# ELF5 = target: T11, ELF5 (Homo sapiens, UniProt Q9UKW6-2 1-255); conditions: protein: recombinant; tags: N-terminal GST; dsDNA, one strand shown
# T11 sequence: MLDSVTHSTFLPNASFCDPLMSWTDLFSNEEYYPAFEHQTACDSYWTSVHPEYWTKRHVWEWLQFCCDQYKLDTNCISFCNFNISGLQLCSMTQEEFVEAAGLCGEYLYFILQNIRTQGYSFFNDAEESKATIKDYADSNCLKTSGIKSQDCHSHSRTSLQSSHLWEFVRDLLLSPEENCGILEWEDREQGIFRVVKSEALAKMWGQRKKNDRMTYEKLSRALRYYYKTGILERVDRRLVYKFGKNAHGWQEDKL
# Procedure, shortened: as §1
# ETV3 = target: T12, ETV3 (Homo sapiens, UniProt P41162-2 1-143); conditions: protein: recombinant; tags: N-terminal GST; dsDNA, one strand shown
# T12 sequence: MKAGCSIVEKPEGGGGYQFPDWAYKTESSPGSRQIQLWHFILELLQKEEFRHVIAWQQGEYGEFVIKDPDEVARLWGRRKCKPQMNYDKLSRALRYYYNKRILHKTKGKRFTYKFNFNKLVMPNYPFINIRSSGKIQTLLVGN
# Procedure, shortened: as §1
# ETV6 = ETV6 (Homo sapiens, UniProt P41212 1-452); conditions: protein: recombinant; tags: N-terminal GST; dsDNA, one strand shown
# Procedure, shortened: as §1
# Chain of ETV1 (P50549 whole entry): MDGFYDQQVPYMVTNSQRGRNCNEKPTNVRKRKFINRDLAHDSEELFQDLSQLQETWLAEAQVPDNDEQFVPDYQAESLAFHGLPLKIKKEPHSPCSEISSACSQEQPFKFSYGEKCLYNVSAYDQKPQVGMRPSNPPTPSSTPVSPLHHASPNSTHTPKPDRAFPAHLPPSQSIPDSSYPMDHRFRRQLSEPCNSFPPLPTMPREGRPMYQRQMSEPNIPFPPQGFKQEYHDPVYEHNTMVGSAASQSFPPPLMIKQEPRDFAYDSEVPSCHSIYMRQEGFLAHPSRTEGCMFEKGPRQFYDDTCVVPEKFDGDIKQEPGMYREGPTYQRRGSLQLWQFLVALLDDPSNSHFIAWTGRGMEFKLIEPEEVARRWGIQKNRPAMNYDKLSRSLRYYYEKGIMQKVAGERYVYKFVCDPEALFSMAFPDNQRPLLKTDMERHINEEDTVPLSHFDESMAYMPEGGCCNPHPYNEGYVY
# Chain of ELF4 (Q99607 whole entry): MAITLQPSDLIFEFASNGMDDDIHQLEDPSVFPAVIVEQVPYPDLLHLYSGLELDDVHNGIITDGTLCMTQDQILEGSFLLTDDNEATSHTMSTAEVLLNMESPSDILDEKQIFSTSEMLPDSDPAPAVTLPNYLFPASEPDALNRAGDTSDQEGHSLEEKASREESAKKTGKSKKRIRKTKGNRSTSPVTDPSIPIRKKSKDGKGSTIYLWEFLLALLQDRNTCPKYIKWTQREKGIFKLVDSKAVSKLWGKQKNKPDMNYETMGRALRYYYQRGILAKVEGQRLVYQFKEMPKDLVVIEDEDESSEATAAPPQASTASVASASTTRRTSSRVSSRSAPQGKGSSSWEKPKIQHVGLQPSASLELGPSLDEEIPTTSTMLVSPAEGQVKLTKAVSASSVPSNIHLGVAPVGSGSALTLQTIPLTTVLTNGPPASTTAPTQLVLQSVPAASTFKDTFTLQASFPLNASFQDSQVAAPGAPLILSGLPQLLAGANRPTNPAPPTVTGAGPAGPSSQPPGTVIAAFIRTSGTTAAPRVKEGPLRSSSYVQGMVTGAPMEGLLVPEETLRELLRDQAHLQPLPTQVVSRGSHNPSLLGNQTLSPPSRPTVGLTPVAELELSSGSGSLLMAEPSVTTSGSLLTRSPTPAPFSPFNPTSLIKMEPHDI
# Chain of ETV6 (P41212 whole entry): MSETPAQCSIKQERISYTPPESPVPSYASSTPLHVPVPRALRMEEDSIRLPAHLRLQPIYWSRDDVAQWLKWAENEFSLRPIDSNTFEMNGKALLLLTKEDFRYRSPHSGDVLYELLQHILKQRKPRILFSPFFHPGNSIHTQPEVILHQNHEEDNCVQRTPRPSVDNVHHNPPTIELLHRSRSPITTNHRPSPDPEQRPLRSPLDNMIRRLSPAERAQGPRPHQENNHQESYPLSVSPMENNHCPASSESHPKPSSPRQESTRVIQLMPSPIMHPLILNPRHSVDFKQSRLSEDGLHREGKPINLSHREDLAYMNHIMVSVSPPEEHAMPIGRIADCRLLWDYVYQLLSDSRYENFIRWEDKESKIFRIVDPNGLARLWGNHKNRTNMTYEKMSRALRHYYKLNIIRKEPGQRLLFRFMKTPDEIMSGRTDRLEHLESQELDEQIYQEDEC
# Chain of HSF1 (Q00613 whole entry): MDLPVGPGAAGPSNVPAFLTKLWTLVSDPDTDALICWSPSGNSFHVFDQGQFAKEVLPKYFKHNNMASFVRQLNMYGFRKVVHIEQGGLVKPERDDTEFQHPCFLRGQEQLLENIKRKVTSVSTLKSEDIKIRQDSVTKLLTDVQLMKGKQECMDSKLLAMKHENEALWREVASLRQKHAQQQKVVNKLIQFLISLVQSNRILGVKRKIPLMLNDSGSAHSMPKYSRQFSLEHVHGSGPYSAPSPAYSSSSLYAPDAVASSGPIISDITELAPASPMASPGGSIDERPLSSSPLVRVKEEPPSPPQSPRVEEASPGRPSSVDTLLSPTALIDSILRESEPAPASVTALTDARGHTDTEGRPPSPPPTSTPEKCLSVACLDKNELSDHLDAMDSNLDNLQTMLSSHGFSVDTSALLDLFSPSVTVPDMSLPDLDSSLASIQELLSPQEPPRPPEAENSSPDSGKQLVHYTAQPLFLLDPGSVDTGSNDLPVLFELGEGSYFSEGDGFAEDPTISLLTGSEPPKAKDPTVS
# Chain of ETV5 (P41161 whole entry): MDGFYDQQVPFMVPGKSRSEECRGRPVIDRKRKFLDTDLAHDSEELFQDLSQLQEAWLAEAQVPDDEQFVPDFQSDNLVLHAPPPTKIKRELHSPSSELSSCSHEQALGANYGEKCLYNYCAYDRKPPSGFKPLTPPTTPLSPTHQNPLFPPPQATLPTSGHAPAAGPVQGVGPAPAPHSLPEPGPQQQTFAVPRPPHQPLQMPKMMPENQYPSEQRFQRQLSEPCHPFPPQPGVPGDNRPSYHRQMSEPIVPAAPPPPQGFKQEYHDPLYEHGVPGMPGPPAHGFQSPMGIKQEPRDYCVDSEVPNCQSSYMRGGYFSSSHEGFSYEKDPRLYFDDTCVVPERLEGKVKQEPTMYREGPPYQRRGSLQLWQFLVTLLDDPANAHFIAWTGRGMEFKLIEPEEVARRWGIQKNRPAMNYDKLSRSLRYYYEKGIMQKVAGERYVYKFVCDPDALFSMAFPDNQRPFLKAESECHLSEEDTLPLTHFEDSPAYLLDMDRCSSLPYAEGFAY
# Chain of CRX (O43186 whole entry): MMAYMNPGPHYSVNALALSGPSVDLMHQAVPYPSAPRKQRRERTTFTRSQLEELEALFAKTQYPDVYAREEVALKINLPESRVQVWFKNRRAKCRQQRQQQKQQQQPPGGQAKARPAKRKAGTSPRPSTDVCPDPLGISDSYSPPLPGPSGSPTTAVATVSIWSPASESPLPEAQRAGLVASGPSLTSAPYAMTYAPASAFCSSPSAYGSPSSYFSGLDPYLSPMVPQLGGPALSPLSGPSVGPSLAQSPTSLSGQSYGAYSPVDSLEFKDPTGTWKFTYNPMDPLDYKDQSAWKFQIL
sequence,measurement,setting,value
TTTGCC,binding signal,FEV,"1.26 fold enrichment (6-mer frequency, TF over GST control)"
same,binding signal,ETV5,"1.26 fold enrichment (6-mer frequency, TF over GST control)"
same,binding signal,HSF1,"1.24 fold enrichment (6-mer frequency, TF over GST control)"
same,binding signal,SPIC,"1.31 fold enrichment (6-mer frequency, TF over GST control)"
same,binding signal,ELF4,"1.29 fold enrichment (6-mer frequency, TF over GST control)"
same,binding signal,ELK4,"1.37 fold enrichment (6-mer frequency, TF over GST control)"
same,binding signal,ETV2,"1.29 fold enrichment (6-mer frequency, TF over GST control)"
same,binding signal,ELF3,"1.47 fold enrichment (6-mer frequency, TF over GST control)"
same,binding signal,CRX,"1.32 fold enrichment (6-mer frequency, TF over GST control)"
same,binding signal,ETV1,"1.33 fold enrichment (6-mer frequency, TF over GST control)"
same,binding signal,ERF,"1.31 fold enrichment (6-mer frequency, TF over GST control)"
same,binding signal,ETV3L,"1.2 fold enrichment (6-mer frequency, TF over GST control)"
same,binding signal,ETS2,"1.32 fold enrichment (6-mer frequency, TF over GST control)"
same,binding signal,SPDEF,"1.21 fold enrichment (6-mer frequency, TF over GST control)"
same,binding signal,ETV7,"1.26 fold enrichment (6-mer frequency, TF over GST control)"
same,binding signal,ELF5,"1.2 fold enrichment (6-mer frequency, TF over GST control)"
same,binding signal,ETV3,"1.32 fold enrichment (6-mer frequency, TF over GST control)"
same,binding signal,ETV6,"1.11 fold enrichment (6-mer frequency, TF over GST control)"
